The values below come from the supplement of paper PMC8699584.

The cell viability is a read-out of living cells in per cent, often relative to untreated cells.

Each structure is given as a SMILES string. Several values for one entry are separate records, joined by “and”; a condition that tells them apart may be missing. Equal entries are not always repeated. Structures can show the parent of a compound that is named as a salt. ± gives the standard deviation of the averaged measurements.

For the experiment, the system named is Mv4-11. Put plainly: cell viability relative to DMSO control (bortezomib = 0%); higher = less growth inhibition. As to conditions: 10 nM; 72 h. The procedure, abridged: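 In duplicate runs, a library of 679 approved and investigational compounds in 384-well plates received acute myeloid leukemia cells at 1000 cells per well in 50 µL, with each compound at a single 10 nM dose for 72 h. CellTiter-Glo luminescence, read on an EnVision reader, served as the viability measure. Each plate was normalized by linear regression between DMSO-treated cells (100%) and positive-control-treated cells (0%).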
Consider `NC[C@@](O)(c1ccc(Cl)cc1)c1ccc(-c2cn[nH]c2)cc1`, for which the cell viability worked out at 123 ± 20%.
Consider `COc1cc(Nc2ncc(F)c(Nc3ccc4c(n3)NC(=O)C(C)(C)O4)n2)cc(OC)c1OC` [R406 free base], for which the cell viability was determined as 105 ± 1.6%.
As for `COc1ccc2cc1Oc1ccc(cc1)C[C@H]1c3cc(c(OC)cc3CCN1C)Oc1c(O)c(OC)cc3c1[C@H](C2)N(C)CC3` [Fangchinoline], the figure is 122 ± 9.6%; as for `CN(C)C/C=C/C(=O)Nc1ccc(C(=O)Nc2cccc(Nc3ncc(Cl)c(-c4c[nH]c5ccccc45)n3)c2)cc1`, 95.3 ± 1.1%; as for `COc1ccc(CCNCc2ccc(OCc3ccc(Cl)nc3)c(OC)c2)cc1OC` [SBE 13 hydrochloride], 107 ± 3%.
As for `Cc1cc(C)c(/C=C2\C(=O)Nc3ccccc32)[nH]1` [Semaxanib (SU5416)], the figure is 98 ± 16%; as for `C[C@H]1[C@H](C)CC[C@]2(C(=O)O)CC[C@]3(C)C(=CC[C@@H]4[C@@]5(C)C[C@@H](O)[C@H](O)[C@@](C)(CO)[C@@H]5CC[C@]43C)[C@H]12` [Asiatic acid], 103 ± 4.2%.
With `COc1cc2ncnc(Nc3cccc(Br)c3)c2cc1OC`, the cell viability is 99.1% and 113%.
As to `CC(C)=CCC[C@](C)(O[C@@H]1O[C@H](CO)[C@@H](O)[C@H](O)[C@H]1O)[C@H]1CC[C@]2(C)[C@@H]1[C@H](O)C[C@@H]1[C@@]3(C)CC[C@H](O)C(C)(C)[C@@H]3[C@@H](O[C@@H]3O[C@H](CO)[C@@H](O)[C@H](O)[C@H]3O[C@@H]3OC[C@@H](O)[C@H](O)[C@H]3O)C[C@]12C` [Notoginsenoside R1], the cell viability was determined as 105 ± 7.3%.
To `FC(F)(F)c1ccc(CNc2ccc(Cc3c[nH]c4ncc(Cl)cc34)cn2)cc1` belongs 106 ± 19%.
